Bioassay records as filed in PubChem.
SIRT5 inh: inhibitors of human sirtuin-5 desuccinylase | AID 652115 | 330,000 compounds, 1.1% hits | Purified SirT5, succinyl-peptide AMC, trypsin-coupled fluorescence | inhibition, % at 15 µM | Q9NXA8; in the data active means inhibition above about 15%
dFosB act-1: enhances mouse delta FosB homodimer DNA binding; P13346; purified delta FosB, TAMRA-CDK5 oligo fluorescence polarization; percent of positive-control signal above neutral wells; activation, % at 25 µM; 340,000 compounds, 0.99% hits; AID 493131;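 active means mean activation above about 17%, with every replicate also reaching it, limit read from the data, passing the limit was not always enough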
PvdQ acylase: blocks Pseudomonas aeruginosa PvdQ acylase activity | 340,000 compounds, 0.063% hits | purified PvdQ acylase, fluorescence plate reader | inhibition, % at 10 µM | AID 488965; in the data active means inhibition above about 30%, passing the limit was not always enough
FGF22 binding: FGF22 (human) thermal shift binding; AID 651658; recombinant FGF22 thermal shift, SYPRO orange fluorescence; percent of sucrose octasulfate shift, DMSO zero; Q9HCT0; activity (Tm shift, normalised), % at 9.99 µM; 340,000 compounds, 1.5% hits;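 active means mean Tm shift, scaled 0 neutral to 100 positive control, at about 1.3% or above, every replicate too, limit read from the data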
Target sequence (Q9HCT0 whole entry, looked up): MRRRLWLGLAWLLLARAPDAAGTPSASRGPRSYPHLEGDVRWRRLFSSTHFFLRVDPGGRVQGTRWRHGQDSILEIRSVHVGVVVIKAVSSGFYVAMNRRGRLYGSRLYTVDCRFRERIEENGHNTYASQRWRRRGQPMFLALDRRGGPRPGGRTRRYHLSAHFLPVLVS
PglD DTNB: inhibitors of Campylobacter jejuni PglD acetyltransferase | purified PglD enzyme, DTNB colorimetric CoA detection | inhibition, % at 12.5 µM | AID 602405 | 360,000 compounds, 0.098% hits; in the data active means inhibition above about 16%, passing the limit was not always enough
CDK5 inh: inhibitors of human CDK5/p35 kinase | Q00535+Q15078 | inhibition, % at 10 µM | 330,000 compounds, 0.01% hits | AID 488839 | Recombinant CDK5/p35, ADP-Glo luminescence, 60 min;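 active means highest replicate inhibition of at least 50% and at least 75% of replicates reaching 50%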
Target sequence (Q00535 whole entry, looked up): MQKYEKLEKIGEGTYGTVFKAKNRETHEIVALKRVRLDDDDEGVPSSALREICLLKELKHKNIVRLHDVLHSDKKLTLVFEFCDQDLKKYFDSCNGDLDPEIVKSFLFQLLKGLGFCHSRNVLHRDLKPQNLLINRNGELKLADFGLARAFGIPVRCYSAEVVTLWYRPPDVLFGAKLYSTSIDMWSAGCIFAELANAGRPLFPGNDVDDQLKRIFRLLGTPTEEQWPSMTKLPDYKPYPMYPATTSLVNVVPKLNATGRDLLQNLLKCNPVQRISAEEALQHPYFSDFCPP
Target sequence (Q15078 whole entry, looked up): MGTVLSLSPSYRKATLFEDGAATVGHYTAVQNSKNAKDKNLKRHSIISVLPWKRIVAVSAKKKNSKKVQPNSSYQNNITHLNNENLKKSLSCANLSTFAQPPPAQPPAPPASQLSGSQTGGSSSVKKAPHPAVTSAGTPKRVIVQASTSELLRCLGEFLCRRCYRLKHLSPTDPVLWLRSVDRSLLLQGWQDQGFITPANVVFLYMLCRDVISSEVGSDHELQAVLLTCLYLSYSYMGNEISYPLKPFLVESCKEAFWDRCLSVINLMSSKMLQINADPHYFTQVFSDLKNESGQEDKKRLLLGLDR
dFosB act-2: delta FosB (mouse) homodimer activation. activation, % at 24.9 µM. AID 588690. shares compounds with dFosB act-1. 2,400 tested, under 10 active. purified delta FosB, TAMRA-CDK5 oligo fluorescence polarization; normalised: neutral wells 0, positive control 100;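 active means highest replicate activation at or above 34% and every replicate reaching that threshold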;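 further: higher polarization means more probe DNA bound by delta FosB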
Each line names hits and unclear results; the compound was inactive in the other large screens (follow-up assays come after a bar, where shown). Hits are enriched below; roughly 2.8% of the tested compounds scored in any of these assays.

O=C(Nc1nc(-c2ccc(F)cc2)cs1)c1cccnc1	dFosB act-1 34 | dFosB act-2 inactive
COc1cc(OC)cc(C(=O)N2CCN(c3ccccn3)CC2)c1	none (no result: FGF22 binding)
CCCC(=O)Nc1ccc2c(c1)C(=O)N(C)[C@H]1CC[C@H](CC(=O)NCc3ccccc3)O[C@@H]1CO2	none (no result: dFosB act-1, PvdQ acylase, CDK5 inh)
Cn1c(CN2CCN(C(=O)c3ccccc3)CC2)nc2cc([N+](=O)[O-])ccc21	none (no result: PglD DTNB)
O=C(CCCCCn1c(=S)[nH]c2ccccc2c1=O)NCc1ccc2c(c1)OCO2	dFosB act-1 44 (no result: SIRT5 inh, FGF22 binding) | dFosB act-2 inactive
NC1=NC2(CCC(c3ccccc3)CC2)n2c(nc3ccccc32)N1 (configuration not stated)	dFosB act-1 34.1 (no result: SIRT5 inh, FGF22 binding) | dFosB act-2 inactive
Cn1cccc1-c1cc(C(=O)N/N=C/c2ccc(Cl)cc2)[nH]n1	none
C/C=C/c1cnc2c(c1)C(=O)N([C@H](C)CO)C[C@@H](C)[C@@H](CN(C)C(=O)NC1CCCC1)O2	none (no result: dFosB act-1, PvdQ acylase, CDK5 inh)
CCCCNC(=O)C(=O)N/N=C/c1ccc(C(=O)OC)cc1	none (no result: PglD DTNB)
OC(CNC1Cc2ccccc2C1)COc1ccc(Cl)cc1 (configuration not stated)	none (no result: SIRT5 inh, PglD DTNB)
C[C@@H]1CCCCO[C@@H](CN(C)C(=O)NC2CCCCC2)[C@@H](C)CN([C@@H](C)CO)C(=O)c2cc(NC(=O)Nc3ccc(C(F)(F)F)cc3)ccc2O1	none (no result: dFosB act-1, PvdQ acylase, CDK5 inh)
CN1c2ccc(-c3ccc(C#N)cc3)cc2[C@H]2[C@H](CCN2S(=O)(=O)c2ccc(F)cc2)[C@H]1CO	none (no result: dFosB act-1, PvdQ acylase, CDK5 inh)
CC(=O)Nc1ccc(NC(=O)CSc2nnc(NC(=O)C3CC3)s2)cc1	dFosB act-1 28 | dFosB act-2 inactive
CCOC(=O)C1CCN(C(=O)CCN2C(=O)C3C4C=CC(C4)C3C2=O)CC1 (configuration not stated)	none (no result: SIRT5 inh, FGF22 binding)
COc1cc(NC(=O)C2CCCN(S(=O)(=O)c3ccc4[nH]c(=O)ccc4c3)C2)cc(OC)c1 (configuration not stated)	dFosB act-1 52 | dFosB act-2 inactive
CCCNC(=O)Nc1ccc2c(c1)OC[C@@H](C)N(C(=O)C1CC1)C[C@H](C)[C@H](OC)CN(C)C2=O	none (no result: dFosB act-1, PvdQ acylase, CDK5 inh)
NS(=O)(=O)c1ccc(NC(=O)COC(=O)c2cc3ccccc3cc2O)cc1	none
CC(=O)Nc1ccc(S(=O)(=O)Nc2cccc(-n3cnnn3)c2)cc1	none (no result: PglD DTNB)
NNc1nc(Nc2ccc([N+](=O)[O-])cc2)nc(N2CCCCCC2)n1	dFosB act-1 67 | dFosB act-2 inactive
CO[C@@H]1CN(C)C(=O)c2ccc(NC(=O)C3CCC3)cc2OC[C@H](C)N(C)C[C@H]1C	none (no result: dFosB act-1, PvdQ acylase, CDK5 inh)
Cc1cccc(NC(=O)Nc2ccc(C)cc2Br)c1	dFosB act-1 20.4 (no result: SIRT5 inh, FGF22 binding) | dFosB act-2 inactive
Cc1cccc(CSc2nc3ccncc3n2CC(=O)Nc2cc(C)cc(C)c2)c1	dFosB act-1 33 | dFosB act-2 inactive
Cc1ccccc1-n1nnnc1SCC(=O)c1c(N)n(C)c(=O)n(C)c1=O	dFosB act-1 23 | dFosB act-2 inactive
Cc1ccccc1-c1cnc2c(c1)C(=O)N([C@@H](C)CO)C[C@@H](C)[C@H](CN(C)C(=O)c1cccnc1)O2	none (no result: dFosB act-1, PvdQ acylase, CDK5 inh)
COc1ccc2sc(/C=C/c3ccccc3O)[n+](C)c2c1	dFosB act-1 65 (no result: FGF22 binding, PglD DTNB) | dFosB act-2 inactive
C[C@@H]1CN([C@H](C)CO)C(=O)c2cc(NC(=O)Cc3ccccc3)ccc2O[C@@H](C)CCCCO[C@H]1CN(C)S(=O)(=O)c1ccccc1	none (no result: dFosB act-1, PvdQ acylase, CDK5 inh)
COc1ccc(-c2[nH]ncc2/C=N/NC(=O)c2ccncc2)c(OC)c1	dFosB act-1 18.6 | dFosB act-2 inactive
O=S(=O)(c1cccc(F)c1)N1CC[C@@H]2[C@H](CO)Nc3ccc(C#Cc4cccc(F)c4)cc3[C@@H]21	none (no result: SIRT5 inh, dFosB act-1, PvdQ acylase, CDK5 inh)
COc1ccc(C(=O)Nc2nc3cc(OC)c(OC)cc3c(=O)[nH]2)cc1	dFosB act-1 25 (no result: SIRT5 inh, FGF22 binding) | dFosB act-2 inactive
CCc1ccc(NC(=O)Cn2nnc(C(=O)NCCc3ccc(OC)c(OC)c3)c2N)cc1	dFosB act-1 83 | dFosB act-2 inactive
CCc1cccc(OCC2Cn3c(nc4c3c(=O)[nH]c(=O)n4C)O2)c1 (configuration not stated)	dFosB act-1 20 | dFosB act-2 inactive
CNC[C@@H]1OCCCC[C@@H](C)Oc2ccc(NC(=O)CCCN(C)C)cc2C(=O)N([C@@H](C)CO)C[C@H]1C	none (no result: dFosB act-1, PvdQ acylase, CDK5 inh)
C[C@H](CO)N1C[C@H](C)[C@@H](CN(C)S(=O)(=O)c2cccs2)Oc2ccc(NC(=O)CCN3CCOCC3)cc2CC1=O	none (no result: dFosB act-1, PvdQ acylase, CDK5 inh)
COc1nc(-c2ccc(Cl)cc2)ccc1-c1noc(-c2ccco2)n1	dFosB act-1 30 (no result: SIRT5 inh, FGF22 binding) | dFosB act-2 inactive
Cc1cc2oc(C(=O)Nc3nonc3C)c(C)c2cc1Cl	dFosB act-1 46 | dFosB act-2 inactive
O=C(N/N=C/c1ccc(OC(=O)c2cccs2)cc1)c1ccc(F)cc1	dFosB act-1 33 (no result: SIRT5 inh, FGF22 binding) | dFosB act-2 inactive
COc1ccc(S(=O)(=O)Nc2ccc3c(c2)C(=O)N([C@H](C)CO)C[C@H](C)[C@@H](CN(C)CC2CC2)OCCCC[C@@H](C)O3)cc1	none (no result: dFosB act-1, PvdQ acylase, CDK5 inh)
C=CCN1C(=O)C2(NNc3ccccc3O2)c2ccccc21 (configuration not stated)	none (no result: SIRT5 inh, FGF22 binding, PglD DTNB)
O=C(NC1CCCCC1)[C@H]1[C@H](CO)[C@H]2Cn3c(cccc3=O)[C@H]2N1CC1CCCCC1	none (no result: dFosB act-1, PvdQ acylase, CDK5 inh)
COc1ccc(S(=O)(=O)N(C)C[C@H]2OCCCC[C@@H](C)Oc3ccc(NS(C)(=O)=O)cc3C(=O)N([C@@H](C)CO)C[C@H]2C)cc1	none (no result: dFosB act-1, PvdQ acylase, CDK5 inh)
CCNC(=O)C[C@H]1CC[C@@H]2[C@H](COC[C@H](O)CN2C(=O)C2CC2)O1	none (no result: dFosB act-1, PvdQ acylase, CDK5 inh)
C[C@@H]1CN([C@H](C)CO)C(=O)c2cc(NC(=O)CCCN(C)C)ccc2O[C@@H](C)CCCCO[C@@H]1CN(C)S(C)(=O)=O	none (no result: dFosB act-1, PvdQ acylase, CDK5 inh)
O=C(CCn1c(=S)[nH]c2ccccc2c1=O)Nc1cccc(Cl)c1	dFosB act-1 47 | dFosB act-2 inactive
CCOc1cc2[nH]c(=S)n(Cc3ccc(C(=O)NCCN(CC)CC)cc3)c(=O)c2cc1OCC	dFosB act-1 25 | dFosB act-2 inactive
C/C=C/c1ccc2c(c1)O[C@@H](CN(C)C(=O)c1ccc3c(c1)OCO3)[C@H](C)CN([C@@H](C)CO)S2(=O)=O	none (no result: dFosB act-1, PvdQ acylase, CDK5 inh)
CCOc1ccc(NC(=O)CC2C(=O)N(c3cccc(OC)c3)C(=O)N2C(C)C)cc1 (configuration not stated)	none
COc1ccc(C(C)=O)cc1CSc1nc2ccccc2c(=O)n1-c1cccc(C)c1	dFosB act-1 24.7 (no result: SIRT5 inh, FGF22 binding, CDK5 inh) | dFosB act-2 inactive
O=C(N/N=C/c1ccc2c(c1)OCO2)c1cccc(NC(=O)c2ccccc2Cl)c1	dFosB act-1 21.3 | dFosB act-2 inactive
NC(=O)c1ccc(NC(=O)COC(=O)c2cc3ccccc3cc2O)cc1	dFosB act-1 36.1 | dFosB act-2 inactive
O=C(Cn1nnc(-c2ccccc2Cl)n1)N/N=C/c1ccc2c(c1)OCO2	dFosB act-1 23.6 (no result: SIRT5 inh, FGF22 binding) | dFosB act-2 inactive
COC(=O)[C@@H]1[C@@H](CO)[C@@H]2Cn3c(cccc3=O)[C@@H]2N1C(=O)C1CCC1	none (no result: dFosB act-1, PvdQ acylase, CDK5 inh)
